The values below come from PubChem BioAssay (Tox21).

Inconclusive results are not listed. Calls of active or inactive are those of the source. Unless noted, calls come from the whole dose curve; as a rule, active = well fitted curve in the direction sought with a large enough effect in the repeat runs; inconclusive = weak or mixed curves; inactive = no such curve, though single readings can be large; an effect the other way counts as inactive or inconclusive.

Experiment [1] can be described thus: qHTS assay to identify small molecule antagonists of the estrogen related receptor (ERR) signaling pathway from Tox21 library - cell viability counter screen (AID 1224834). Note: nearly all actives have a fitted effect of over 30% in size. In a few lines:
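Cytotoxicity of test substances is gauged in the same ERR cells used for the antagonist screen, after 17.5 h of compound treatment at 37 C, by CellTiter-Fluor fluorescence measured after 30 min.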

Experiment [2] addresses Luciferin 4-monooxygenase (Photinus pyralis) (UniProt P08659). Put plainly: qHTS assay to identify small molecule inhibitors of firefly luciferase (AID 1224835). Note: nearly all actives have a fitted effect of over 25% in size. Note: potency is the fitted concentration of half-maximal effect. In a few lines: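 Inhibition of purified Photinus luciferase is measured by luminescence. Substrate levels (D-luciferin, ATP) sit at their KM values. Each compound is tested in a concentration series.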
Experiment [3] is described as follows: qHTS assay to identify small molecule agonists of the constitutive androstane receptor (CAR) signaling pathway - cell viability counter screen (AID 1224836). Note: series mostly up to about 92 µM; nearly all actives have a fitted effect of over 45% in size. Summed up: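 Using CellTiter-Fluor, viability of HepG2 cells harbouring hCAR and CYP2B6-2.2kb was measured following 23 h incubation with a 15-concentration compound series plus PK11195 (0.75 uM final).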
In general terms: qHTS replaces the single test concentration by a dilution series.

Experiment [4] is described as follows: qHTS assay to identify small molecule antagonists of the constitutive androstane receptor (CAR) signaling pathway - cell viability counter screen (AID 1224837). Note: series mostly up to about 92 µM; nearly all actives have a fitted effect of over 45% in size. Summed up: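 Multiplexed cytotoxicity read-out for the CAR antagonist screen: double-stable HepG2-CYP2B6-hCAR cells co-treated with 50 nM CITCO (final) and compound over 15 concentrations, incubated 23 hr, then assessed by CellTiter-Fluor fluorescence.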

Experiment [5] has as its target Nuclear receptor subfamily 1 group I member 3 (Homo sapiens) (UniProt Q14994). Put plainly: qHTS assay to identify small molecule antagonists of the constitutive androstane receptor (CAR) signaling pathway (AID 1224838). Note: nearly all actives have a fitted effect of over 40% in size. In a few lines:
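Compounds were titrated across 15 concentrations onto HepG2 cells double-stably expressing hCAR and a CYP2B6-2.2kb reporter, together with 50 nM CITCO (final). After 24 h at 37 C, luciferase activity was measured by luminescence.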

Experiment [6] has the same target. The experiment can be described thus: qHTS assay to identify small molecule agonists of the constitutive androstane receptor (CAR) signaling pathway (AID 1224839).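 For activation: HepG2 cells stably carrying human CAR and a CYP2B6 luciferase reporter; series mostly up to about 92 µM.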 Note: nearly all actives have a fitted effect of over 15% in size. Note: potency is the fitted concentration of half-maximal effect. In a few lines:
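Double-stable HepG2 cells (hCAR, CYP2B6-2.2kb) seeded 4 h before compound addition. Exposure 24 h with 0.75 uM PK11195 final. Luciferase detected by ONE-Glo.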

Experiment [7] can be described thus: qHTS assay to identify small molecule antagonists of the estrogen related receptor signaling pathway with the pleiotropic PPARgamma coactivator (PGC) from Tox21 10K library - cell viability counter screen (AID 1224840; active = well fitted cell-killing curve with a large enough effect in the repeat runs, not every such curve was filed as active; note: nearly all actives have a fitted effect of over 40% in size). In a few lines: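 Step one, plate 2,000 PGC/ERR cells per well; step two, incubate 6 h at 37 C/5% CO2; step three, pin-transfer compounds; step four, incubate 17.5 h; step five, add CellTiter-Fluor and read fluorescence after 30 min.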

In experiment [8] the target is Thyrotropin receptor (Homo sapiens) (UniProt P16473). Put plainly: qHTS assay to identify small molecule agonists of the thyroid stimulating hormone receptor (TSHR) signaling pathway (AID 1224843; calls by dose curve; note: nearly all actives have a fitted effect of over 45% in size; note: potency is the fitted concentration of half-maximal effect). Summed up: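 Screening of the Tox21 10K collection used HEK293 cells engineered with TSHR at 800 cells per well. After a 30-min room-temperature compound exposure, HTRF cAMP reagents were added and fluorescence recorded 1 h later.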
Chain of Thyrotropin receptor (Homo sapiens) (P16473 whole entry, looked up): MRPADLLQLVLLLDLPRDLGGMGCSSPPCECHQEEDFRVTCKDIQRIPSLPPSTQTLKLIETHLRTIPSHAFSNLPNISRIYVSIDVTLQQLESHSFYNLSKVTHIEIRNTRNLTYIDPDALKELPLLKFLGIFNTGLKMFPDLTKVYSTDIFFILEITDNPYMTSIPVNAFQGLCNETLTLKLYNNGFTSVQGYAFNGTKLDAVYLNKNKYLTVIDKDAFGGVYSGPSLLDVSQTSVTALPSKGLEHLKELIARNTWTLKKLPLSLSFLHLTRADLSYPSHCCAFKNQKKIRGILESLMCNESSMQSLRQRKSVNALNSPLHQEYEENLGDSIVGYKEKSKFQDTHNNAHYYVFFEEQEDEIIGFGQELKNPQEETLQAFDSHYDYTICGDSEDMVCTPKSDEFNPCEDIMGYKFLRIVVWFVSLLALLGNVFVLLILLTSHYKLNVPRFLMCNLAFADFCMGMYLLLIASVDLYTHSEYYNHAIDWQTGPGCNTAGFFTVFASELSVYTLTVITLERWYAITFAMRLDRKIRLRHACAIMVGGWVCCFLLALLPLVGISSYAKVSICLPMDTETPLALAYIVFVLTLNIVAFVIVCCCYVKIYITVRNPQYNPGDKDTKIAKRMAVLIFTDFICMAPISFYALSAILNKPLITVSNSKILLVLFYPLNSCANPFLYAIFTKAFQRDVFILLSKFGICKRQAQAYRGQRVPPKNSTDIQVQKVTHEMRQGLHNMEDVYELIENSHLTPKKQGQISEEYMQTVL

A short description of experiment [9]: qHTS assay to identify small molecule agonists of H2AX (AID 1224845; active = well fitted activation curve with a large enough effect in the signal ratio in the repeat runs, not every such curve was filed as active; the % refers to the signal ratio). Summed up: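 Phospho-H2AX Ser139 measured by HTRF (ex 320 nm; em 665 and 620 nm) after 24 hr antibody incubation. Compounds, 15 concentrations, 0.76% DMSO, were applied to CHO-K1 cells for 3hr at 37C before lysis.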
Experiment [10] in a line: qHTS assay to identify small molecule agonists of the hypoxia (HIF-1) signaling pathway (AID 1224846; active = well fitted activation curve with a large enough effect in the signal ratio in the repeat runs, not every such curve was filed as active; the % refers to the signal ratio). Summed up: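 Steps: seed ME-180 HRE-bla cells (2,000/well, 0.5% dialyzed FBS); incubate 5 hrs at 37C; pin-transfer compounds or DMSO; incubate 17 hrs; add LiveBLAzer B/G substrate CCF4-AM; measure reporter activation by FRET.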
Experiment [11] can be described thus: qHTS assay to identify small molecule agonists of H2AX - cell viability counter screen (AID 1224847; calls by dose curve; note: top concentration of the series differs between compounds; nearly all actives have a fitted effect of over 30% in size). Summed up: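 Quantitative HTS viability measurement: CHO-K1 wild-type cells in serum (10% FBS) medium, short 3 hr drug exposure at 37C with 0.76% DMSO, CellTiter-Glo luminescent detection.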
Experiment [12] can be described thus: qHTS RealTime-Glo MT Cell Viability Assay in HepG2 cells - 24 hour (AID 1224867). Note: nearly all actives have a fitted effect of over 50% in size. In a few lines: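 HepG2 cells (600/well) were dispensed with RealTime-Glo reagents, incubated 5 h at 37 °C, then treated with compounds in DMSO for up to 40 h. Nonlytic NanoLuc luminescence reflecting viable cells was read at each stated time point.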
Experiment [13] is described as follows: qHTS RealTime-Glo MT Cell Viability Assay in HEK293 cells - 32 hour (AID 1224868). Note: top concentration of the series differs between compounds; nearly all actives have a fitted effect of over 50% in size. In a few lines:
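HEK293 cells seeded with NanoLuc/prosubstrate reagent, rested 5 h at 37 C, then dosed and kept at 37 C up to 40 h. Nonlytic real-time luminescence from viable cells read at 0, 8, 16, 24, 32 and 40 h.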

A short description of experiment [14]: A CellTox Green Cytotoxicity Assay to monitor cytotoxicity in HEK293 cells - 0 hour (AID 1224869). Note: nearly all actives have a fitted effect of over 50% in size. In a few lines: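 Cytotoxicity was tracked continuously in HEK293 cells by a DNA-binding dye excluded from viable cells. Compounds were transferred in DMSO 5 h after seeding; fluorescence was recorded at intervals up to 40 h.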
The nature of experiment [15]: qHTS assay to identify small molecule agonists of the hypoxia (HIF-1) signaling pathway - cell viability counter screen (AID 1224844; calls by dose curve; note: nearly all actives have a fitted effect of over 50% in size). Summed up: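 Tox21 10K compounds were added to HRE-bla ME-180 cells (0.5% dialyzed FBS) and incubated 17 hrs at 37C; ATP-based CellTiter-Glo luminescence then reported cell viability in the same wells.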

Chain of Luciferin 4-monooxygenase (Photinus pyralis) (P08659 whole entry, looked up): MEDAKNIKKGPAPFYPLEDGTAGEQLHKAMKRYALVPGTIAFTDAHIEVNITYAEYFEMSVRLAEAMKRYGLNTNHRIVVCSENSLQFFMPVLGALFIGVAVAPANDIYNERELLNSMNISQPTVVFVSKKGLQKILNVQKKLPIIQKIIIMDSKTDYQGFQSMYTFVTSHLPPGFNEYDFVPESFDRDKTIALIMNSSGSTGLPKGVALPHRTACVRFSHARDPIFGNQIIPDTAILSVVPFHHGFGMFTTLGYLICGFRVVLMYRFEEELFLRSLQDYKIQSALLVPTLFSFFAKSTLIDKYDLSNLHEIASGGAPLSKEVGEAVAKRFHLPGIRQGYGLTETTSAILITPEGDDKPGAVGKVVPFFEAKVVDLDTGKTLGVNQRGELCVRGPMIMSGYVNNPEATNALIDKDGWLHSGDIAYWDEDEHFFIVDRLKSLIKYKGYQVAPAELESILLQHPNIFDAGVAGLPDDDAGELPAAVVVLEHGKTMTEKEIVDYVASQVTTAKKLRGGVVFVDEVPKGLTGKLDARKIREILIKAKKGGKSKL
Chain of Nuclear receptor subfamily 1 group I member 3 (Homo sapiens) (Q14994 whole entry, looked up): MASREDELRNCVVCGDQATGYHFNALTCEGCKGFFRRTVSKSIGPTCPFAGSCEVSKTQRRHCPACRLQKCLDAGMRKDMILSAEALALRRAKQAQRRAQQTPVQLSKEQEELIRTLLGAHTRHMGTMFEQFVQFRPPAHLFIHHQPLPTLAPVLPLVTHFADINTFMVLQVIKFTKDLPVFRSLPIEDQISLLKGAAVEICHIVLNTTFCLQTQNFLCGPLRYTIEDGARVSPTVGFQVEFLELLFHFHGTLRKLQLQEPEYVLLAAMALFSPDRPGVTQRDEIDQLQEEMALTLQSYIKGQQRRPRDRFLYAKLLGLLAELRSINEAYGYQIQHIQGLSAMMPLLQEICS

For `CCCCCCCCOC(=O)c1ccc(C(=O)OCCCCCCCC)c(C(=O)OCCCCCCCC)c1`, the Potency entry in experiment [1], in experiment [2], in experiment [3], in [4], in experiment [5] and in experiment [6] was “inactive” throughout. The Potency entry in [7], in [8], in experiment [9], in experiment [11], in experiment [12] and in [13] was “inactive” throughout. For the same compound, the Potency result in [14] is “inactive”. In addition, the call in experiment [10] was inactive.
Consider `Clc1cc(Cl)c(Cl)c(Cl)c1`, for which the Potency result in [1], in experiment [2], in [3], in [4], in [5] and in [6] was “inactive” in each case. The Potency entry in experiment [7], in experiment [8], in experiment [15], in experiment [9], in experiment [11] and in experiment [12] was “inactive” each time. Moreover, the Potency entry in experiment [13] was “inactive”. Further, in [10], the result was inactive.
For the compound `C[C@]12CC[C@H]3[C@@H](CCC4=CC(=O)CC[C@@H]43)[C@@H]1CC[C@@H]2OC(=O)CCC1CCCCC1`, the Potency entry in experiment [1], in [2], in experiment [3], in experiment [4], in experiment [5] and in [6] was “inactive” each time. Moreover, the Potency result in experiment [7], in [15], in experiment [12], in experiment [13] and in [14] was “inactive” in each case. Further, the call in experiment [10] was inactive.
Regarding `CCCCC(CC)COP(=O)(Oc1ccccc1)Oc1ccccc1` (stereo unspecified), the Potency entry in experiment [1], in experiment [2], in experiment [3], in experiment [4], in experiment [5] and in experiment [7] was “inactive” throughout. Further, the Potency entry in experiment [9], in experiment [12], in experiment [13] and in experiment [14] was “inactive” each time. The Potency in experiment [6] and in [8] was 27.3 µM (active) throughout. Also, the call in experiment [10] was inactive.
With `COC(=O)C(Cl)C(=O)OC`, the Potency entry in [1], in [2], in experiment [3], in experiment [4], in experiment [5] and in [6] was “inactive” in each case. For the same compound, the Potency result in experiment [7], in experiment [8], in experiment [15], in experiment [9], in [11] and in [12] was “inactive” each time. Besides, the Potency entry in experiment [13] and in experiment [14] was “inactive” each time. Also, the result in experiment [10] was inactive.
Regarding `CN(C)c1ccc(N(C)C)cc1`, the Potency result in [1], in experiment [3], in experiment [4], in experiment [5], in experiment [7] and in experiment [12] was “inactive” in each case. Also, in experiment [14], the Potency result is “inactive”. The Potency in experiment [2] was 63.5 µM (active); in experiment [6], 61.3 µM (active). The result in [10] was inactive.
For the compound `Clc1cccc2ccccc12`, the Potency result in experiment [1], in experiment [2], in experiment [3], in experiment [4], in experiment [5] and in experiment [6] was “inactive” each time. The Potency result in [7], in experiment [8], in experiment [15], in [9], in [11] and in [12] was “inactive” throughout. Moreover, the Potency result in experiment [13] and in experiment [14] was “inactive” each time. For the same compound, in experiment [10], the compound was classed as inactive.
`COc1c(C(C)(C)C)cc([N+](=O)[O-])c(C)c1[N+](=O)[O-]`: the Potency entry in experiment [1], in [2], in [3], in experiment [4], in experiment [5] and in experiment [7] was “inactive” throughout. In addition, the Potency entry in experiment [15], in [9], in [11], in experiment [12], in [13] and in experiment [14] was “inactive” in each case. The Potency in experiment [6] is 24.1 µM (active). Moreover, the outcome in [10] was inactive.
With `CCOc1ccc(C(C)(C)COCc2cccc(Oc3ccccc3)c2)cc1`, the Potency entry in experiment [1], in [2], in [3], in experiment [4], in experiment [5] and in [7] was “inactive” throughout. Besides, the Potency result in experiment [15], in [9], in [11], in experiment [12], in experiment [13] and in experiment [14] was “inactive” each time. Besides, the Potency in experiment [6] was 6.11 µM (active). In addition, in experiment [10], the outcome was inactive.
